Hits are enriched below; roughly 19% of the tested compounds scored in any of these assays.
HT1080NT lethal: qHTS for induction of synthetic lethality in tumor cells producing 2HG: qHTS for the HT-1080-NT fibrosarcoma cell line | HT-1080-NT fibrosarcoma viability, CellTiter-Glo ATP luminescence, 48 h | Potency, µM (doses to about 46.1 µM), without a hit: top-dose activity, negative = less viability, most hits filed as cytotoxic | 360,000 tested, 1.6% active | AID 686970, 2013;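 note: NT is the 2HG producing partner of a matched IDH1 knockdown line; 0% = DMSO-treated cells and -100% = media-only wells without cells; nearly all actives have a fitted effect of over 55% in size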
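Viability by CellTiter-Glo luminescence after 48 h compound exposure at 37C of HT-1080-NT cells (750/well, RPMI, 5% FBS). % activity scaled between DMSO wells and medium-only wells, then curve-fitted and categorized by curve class.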
KB-V1 MDR tox: qHTS assay for MDR1-selective chemotherapeutics: Primary screen using the drug-selected MDR subline cells KB-V1. 400,000 tested, 3.4% active. KB-V1 MDR cells viability, CellTiter-Glo, 72 h. Potency, µM (top dose mostly 46.1 µM), most hits filed as cytotoxic; note: nearly all actives have a fitted effect of over 60% in size
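Cytotoxicity toward P-gp-expressing KB-V1 cells was determined as loss of CellTiter-Glo luminescence after 72 h at 37 degrees C. Compounds were tested in quantitative HTS format across a concentration range, with curves fitted to normalized data.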
DT40 TDP1 CPT: qHTS for Inhibitors of human tyrosyl-DNA phosphodiesterase 1 (TDP1): qHTS in cells in presence of CPT | chicken DT40 Tdp1-/-;hTDP1 cells + 20 nM CPT, ATP luminescence, 48 h | 420,000 tested, 12% active | Potency, µM (highest dose often 46.2 µM), inactives show at the highest dose activity change, negative = growth inhibition, actives largely listed as inhibitors; note: nearly all actives have a fitted effect of over 55% in size
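Cell growth measured by CellTiter-Glo luminescence after a minimum 48 h, 37 C compound exposure with 20 nM CPT in Tdp1-knockout DT40 cells stably expressing hTDP1, seeded 400/well; qHTS titration format.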
KB-3-1 cytotox: qHTS assay for MDR1-selective chemotherapeutics: Primary screen using the parental adenocarcinoma cell KB-3-1 | KB-3-1 viability, CellTiter-Glo ATP luminescence, 72 h | Potency, µM (top dose mostly 46.1 µM), most hits filed as cytotoxic | 400,000 tested, 1.4% active; note: nearly all actives have a fitted effect of over 60% in size
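Parental KB-3-1 adenocarcinoma cells in phenol-red-free DMEM with 10% FBS were pin-treated with compounds at several concentrations, incubated 72 h at 37 °C, and viability read by CellTiter-Glo luminescence; concentration-effect curves were fitted after normalization.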
DT40 TDP1 no CPT: qHTS for Inhibitors of human tyrosyl-DNA phosphodiesterase 1 (TDP1): qHTS in cells in absence of CPT; DT40 Tdp1-/- hTDP1 cells, no CPT, ATP luminescence, 48 h; Potency, µM (series often up to 46.2 µM), inactives show at the highest dose activity change, negative = growth inhibition, hits mostly inhibitors; 420,000 tested, 15% active; AID 686978, 2013; note: nearly all actives have a fitted effect of over 55% in size
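A cellular qHTS used chicken DT40 cells lacking endogenous Tdp1 but carrying stably transfected human TDP1. Compounds were applied without camptothecin, and cell growth kinetics were judged by ATP-dependent luminescence after ≥48 hr.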
HT1080 IDH1KD tx: qHTS for induction of synthetic lethality in tumor cells producing 2HG: qHTS for the HT-1080-IDH1KD cell line; HT-1080 IDH1 knockdown viability, ATP luminescence, 48 h; Potency, µM (top dose mostly 46.1 µM), inactives show at the top dose activity, negative = toxicity, most hits filed as cytotoxic; 360,000 tested, 2% active;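 note: 0% = DMSO wells and -100% = cell-free medium wells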
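IDH1KD HT-1080 cells, 750/well, RPMI + 5% FBS; compound pinned after 2 h settling; 48 h, 37 °C; CellTiter-Glo luminescence; % activity normalised to DMSO and no-cell wells; curves fitted, classed by r2 and efficacy.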
Active calls of the source: *; i = inactive; ? = inconclusive; . = not tested or not shown; [ ] = another dose, or the depositor's remark. Calls come from the whole dose curve; as a rule, active = well fitted curve in the direction sought with a large enough effect; inconclusive = small, poorly fitted or top-dose-only effect, or another doubt; inactive = no such curve, though single readings can be large; an effect the other way counts as inactive or inconclusive. Unless noted, % is set by controls: 0 for no effect and ±100 for the full control effect; potency is the fitted concentration of half-maximal effect.

SMILES	HT1080NT lethal	KB-V1 MDR tox	DT40 TDP1 CPT	KB-3-1 cytotox	DT40 TDP1 no CPT	HT1080 IDH1KD tx
CC1Sc2ccc(S(=O)(=O)N3CCC(C(=O)Nc4cccc(Cl)c4)CC3)cc2NC1=O (stereo not drawn)	?	i	?	15µM*	18µM*	?
COc1cc2c(cc1OC)C(NNC(=O)c1ccc(Br)o1)=NC(C)(C)C2	3%	i	21µM*	i	?	-6%
COc1cccc(C(=O)NC2CCN(C(=O)N3c4ccccc4Sc4ccccc43)CC2)c1	?	?	?	i	?	?
Cc1ccc(CN2C(=O)N/C(=C\c3ccc(N4CCOCC4)cc3)C2=O)cc1	6%	i	-28%	i	?	2%
Cc1ccc(SCc2[nH]nc3c2C2(CCSCC2)C(C#N)=C(N)O3)cc1	-11%	?	-11%	i	-25%	?
Cc1onc(-c2ccccc2)c1C(=O)Nc1nc(-c2ccc(F)c(F)c2)cs1	-26%	i	?	i	26µM*	?
COc1ccc(/C=c2\[nH]c(=O)/c(=C/c3ccc(OC)cc3)[nH]c2=O)cc1	.	i	0%	i	-1%	.
Cc1ccc(C(=O)NCCN(C)C)cc1C	9%	i	0%	i	-13%	1%
CN(CC(=O)Nc1ccccc1Br)C(=O)c1ccccc1OCc1ccc(F)cc1	-2%	i	?	i	?	1%
COC(=O)c1cc(C(=O)NNC(=O)c2ccc3c(c2)OCO3)cc([N+](=O)[O-])c1	-3%[9.24 µM]	i	-9%	i	1%	2%
Cc1cc(NC2CCCCC2)nc(NCc2ccccc2)n1	?	i	4.6µM*	?	4.6µM*	?
C[C@@]12C(=O)OC(=O)[C@@]1(C)[C@@H]1CC[C@@H]2O1	.	.	30µM*	.	30µM*	.
Cc1ccc(S(=O)(=O)N(C)C)cc1NC(=O)c1cc(-c2ccco2)nc2ccccc12	0%	.	13µM*	.	18µM*	6%
COC(C/C=C/C(=O)COCc1ccccc1)OC	-23%	i	15µM*	i	?	-20%
Cc1ccccc1CN1C(=O)C(O)(c2c[nH]c3ccccc23)c2cc(Cl)ccc21 (stereo not drawn)	.	i	16µM*	i	18µM*	.
Cc1ccc(C2=NN(C(=O)CSc3nnnn3C)C(c3ccco3)C2)cc1 (stereo not drawn)	1%	i	13µM*	i	?	0%
Cc1nn(-c2ccccc2)c2c1N(CC(=O)N1CCN(c3ccccc3F)CC1)C(=O)CS2	.	i	18µM*	i	?	.
O=C(COc1ccccc1C(=O)Nc1ccccc1)Nc1ccc(Br)cc1	.	i	?	i	?	.
COCc1ccc(C(=O)N2CCCC(N3CCN(c4cccc(Cl)c4)CC3)C2)s1 (stereo not drawn)	-13%	i	?	i	?	-16%
CCN(Cc1ccccc1)C(=O)Cn1c(=O)n(-c2cccc(C)c2)c(=O)c2c1c1cc(OC)ccc1n2C	.	i	12µM*	i	16µM*	.
CCCCC(C)(O)C/C=C/[C@H]1[C@H](O)CC(=O)[C@@H]1CCCCCCC(=O)O (stereo partly drawn)	.	.	7%[4.12 µM]	.	12%[4.12 µM]	.
Cc1cccc(C)c1NC(=O)CCCSc1nc2ccccc2s1	0%	i	?	i	?	1%
COc1ccccc1NS(=O)(=O)c1ccc(C)c(NC(=O)C2CCCO2)c1 (stereo not drawn)	5%	i	-15%	i	?	15%
CC1(C)OC(=O)C2=C(C[C@@H](C3CCCCC3)O[C@@H]2c2ccc(F)cc2)O1	-16%	i	?	i	?	2%
O=C(Nc1nnc(Cc2ccccc2)s1)c1ccco1	?	i	-7%	i	-6%	14%
SMILES	HT1080NT lethal	KB-V1 MDR tox	DT40 TDP1 CPT	KB-3-1 cytotox	DT40 TDP1 no CPT	HT1080 IDH1KD tx
CCOC(=O)C1(CCOC)CCCCC1=O (stereo not drawn)	4%	i	5%	i	6%	5%
CCOc1ccc(CCNC(=O)Cc2ccc(NC(=O)C3=C(C)OCCS3)cc2)cc1	-4%	i	?	i	?	1%
Oc1ccc(/C=N/N2CCOCC2)c(O)c1O	13%	i	4.1µM*	i	4.1µM*	13%
CC(Sc1nc2ncc(Cl)cc2[nH]1)C(=O)Nc1ccccc1[N+](=O)[O-] (stereo not drawn)	-9%	?	?	i	?	-12%
FC(F)Oc1ccc(-c2csc(=Nc3cccnc3)n2CC2CCCO2)cc1 (stereo not drawn)	-4%	i	15µM*	i	13µM*	-25%
CN(CC(=O)Nc1ccccc1Br)C(=O)c1sccc1-c1ccccc1	-4%	?	?	i	13µM*	0%
O=Nc1ccc(NO)c2ccccc12	?	?	?	?	13µM*	16µM*
Cc1ccnc2ccc(F)cc12	.	i	1%	i	-2%	.
O=C(N/N=C/c1cc([N+](=O)[O-])ccc1O)C1CC1	?	i	?	?	18µM*	?
COc1ccc(-c2coc3c(C(=O)NCCN(C)C)cccc23)c(C)c1	26µM*	i	?	?	?	16µM*

Screening data deposited in PubChem by National Center for Advancing Translational Sciences (NCATS).
